The structures appear in SMILES notation. Activity calls are given as the source filed them. The calls were made as follows: active = hit-call score of the fitted dose curve at least 0.9, where 1 is the maximum; inactive = score below 0.9.

A short description of test [1]: ATG_CRE_CIS: Attagene CIS-FACTORIAL HepG2 Assay for human cAMP Responsive Element (CRE) binding protein 3 (AID 2282926). The settings on record: HepG2 CRE cis-reporter, Attagene multiplexed mRNA; actives raise or lower the signal. In short, it runs like this:
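HepG2 cells transiently transfected with cis-element-driven multiple reporter transcription units; CRE reporter mRNA measured 24 h after dosing by RT-PCR, 6-FAM labelling, HpaI digestion and capillary electrophoresis. Bidirectional fit versus DMSO baseline.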

Test [2] concerns the target CCAAT/enhancer-binding protein beta (Homo sapiens) (UniProt P17676). As to the kind of experiment: ATG_C_EBP_CIS: Attagene CIS-FACTORIAL HepG2 Assay for human CCAAT/Enhancer Binding Protein (C/EBP) beta (AID 2282927). Particulars: HepG2 Attagene cis-factorial transcription factor reporter; actives raise or lower the signal. A digest of the protocol:
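Changes in reporter mRNA, rather than exogenous chimeric receptor activity, reflect native C/EBP signalling in transfected HepG2 cells dosed for 24 h; transcripts are detected by RT-PCR and capillary electrophoresis.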

A short description of test [3]: ATG_CMV_CIS: Attagene CIS-FACTORIAL HepG2 Assay for human CMV (Internal Marker) (AID 2282928).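 Also: endpoint acts as a background internal control marker rather than a target.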 The settings on record: HepG2 CMV promoter reporter, transcription factor profiling; actives raise or lower the signal. In short, it runs like this: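 Cell system: HepG2, transiently transfected multiple reporter units under cis promoters. Exposure: 24 h. Detection: RT-PCR, FAM labeling, HpaI digestion, capillary electrophoresis. Analysis: bidirectional, DMSO baseline.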

Test [4] is described as follows: ATG_AP_1_CIS: Attagene CIS-FACTORIAL HepG2 Assay for human Activator Protein 1 (AP-1) (AID 2282931). The settings on record: HepG2 Attagene cis-factorial AP-1 reporter mRNA; actives raise or lower the signal. A digest of the protocol: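 Multiplexed HepG2 reporter assay, 24 h dosing. mRNA induction detected by RT-PCR plus capillary electrophoresis. Activity fitted in both directions against DMSO.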

Test [5] in a line: ATG_AP_2_CIS: Attagene CIS-FACTORIAL HepG2 Assay for human Activator Protein 2 (AP-2) (AID 2282932). Particulars: HepG2 AP-2 cis-reporter, Attagene transcription factor profiling; actives raise or lower the signal. A digest of the protocol: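 Step one: transient transfection of HepG2 with reporter transcription units. Step two: 24 h chemical exposure. Step three: RNA extraction, RT-PCR, labelled fragment analysis by capillary electrophoresis; DMSO serves as baseline.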

Test [6] is described as follows: ATG_BRE_CIS: Attagene CIS-FACTORIAL HepG2 Assay for human Bone Morphogenetic Protein (BMP) Response Element (BRE) (AID 2282933). The settings on record: HepG2 BMP response element reporter, Attagene transcription factor profiling; actives raise or lower the signal. In short, it runs like this:
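Endogenous transcription factor activity read in transiently transfected HepG2 cells after 24 h chemical exposure. Bidirectional curve fitting against DMSO; readout is reporter transcript level by RT-PCR with capillary electrophoresis of labelled products.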

Test [7] has as its target Transcription factor E2F1 (Homo sapiens) (UniProt Q01094). As to the kind of experiment: ATG_E2F_CIS: Attagene CIS-FACTORIAL HepG2 Assay for human E2F Transcription Factor 1 (AID 2282935). The settings on record: HepG2 Attagene cis-reporter, E2F reporter RNA transcripts; actives raise or lower the signal. A digest of the protocol: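 Total RNA from 24 h-treated, reporter-transfected HepG2 cells undergoes DNase I treatment, oligo(dT) reverse transcription, PCR and 6-FAM primer extension before capillary electrophoresis.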

Test [8] can be described thus: ATG_E_Box_CIS: Attagene CIS-FACTORIAL HepG2 Assay for human Enhancer Box (E-box) (AID 2282936). The settings on record: HepG2 E-box cis-reporter transcription, actives raise or lower the signal. In short, it runs like this:
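DMSO served as negative control and baseline for bidirectional fitting. Human hepatoma HepG2 cells, transiently transfected with cis-reporter constructs, were dosed 24 h; reporter mRNA read by RT-PCR and capillary electrophoresis.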

Test [9] in a line: ATG_M_61_CIS: Attagene CIS-FACTORIAL HepG2 Assay for M61 Transcription Factor (Internal Marker) (AID 2282937). Particulars: HepG2 Attagene CIS-FACTORIAL M61 internal marker reporter; actives raise or lower the signal. In short, it runs like this: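 Endogenous transcription factor activity in HepG2 is read through transiently transfected cis-element reporter units. After 24 h dosing, RNA undergoes reverse transcription, PCR and primer extension with 6-FAM before capillary electrophoresis; DMSO-referenced bidirectional fit.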

A short description of test [10]: ATG_EGR_CIS: Attagene CIS-FACTORIAL HepG2 Assay for human Early Growth Response 1 (EGR1) (AID 2282938). The settings on record: HepG2 Attagene CIS-FACTORIAL EGR reporter mRNA; actives raise or lower the signal. A digest of the protocol:
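Activity is taken as induction or loss of reporter mRNA versus DMSO, fitted bidirectionally. Transcripts from cis-regulated reporter units in transiently transfected HepG2 were measured after 24 h by RT-PCR with capillary electrophoresis.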

Test [11] in a line: ATG_M_19_CIS: Attagene CIS-FACTORIAL HepG2 Assay for M19 Transcription Factor (Internal Marker) (AID 2282939). The settings on record: HepG2 Attagene CIS-FACTORIAL M19 internal marker reporter; actives raise or lower the signal. In short, it runs like this:
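Internal marker readout, fitted in both directions against DMSO, from HepG2 cells carrying transfected cis-element reporter constructs; RT-PCR and capillary electrophoresis of reporter mRNA after 24 h exposure.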

A short description of test [12]: ATG_GATA_CIS: Attagene CIS-FACTORIAL HepG2 Assay for human GATA Binding Protein (AID 2282944). The settings on record: HepG2 GATA cis-element reporter, Attagene multiplex mRNA; actives raise or lower the signal. In short, it runs like this: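 Reporter transcripts from a GATA cis-regulated unit, among multiplexed reporters in transfected HepG2 cells, were measured by RT-PCR with capillary electrophoresis after 24 h dosing. Induction or loss scored relative to DMSO.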

The nature of test [13]: ATG_GLI_CIS: Attagene CIS-FACTORIAL HepG2 Assay for human Zinc Finger Protein GLI1 (AID 2282945). The settings on record: HepG2, Attagene cis-factorial reporter mRNA, GLI element; actives raise or lower the signal. A digest of the protocol:
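Bidirectional curve fits relative to DMSO, using reporter mRNA levels from RT-PCR plus capillary electrophoresis. Cells were HepG2 transiently carrying cis-regulated reporter constructs, harvested 24 h after dosing.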

Test [14] in a line: ATG_ISRE_CIS: Attagene CIS-FACTORIAL HepG2 Assay for human Interferon Regulatory Factor 1 (IRF1) binding to an Interferon-Stimulated Response Element (ISRE) (AID 2282948). The settings on record: HepG2 ISRE cis-reporter (Attagene), mRNA transcription readout; actives raise or lower the signal. A digest of the protocol: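 Quantitation relies on labelled RT-PCR fragments separated by capillary electrophoresis. Human HepG2 cells bearing cis-promoter reporter constructs were treated 24 h; DMSO served as baseline for bidirectional fitting.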

Test [15] is described as follows: ATG_M_32_CIS: Attagene CIS-FACTORIAL HepG2 Assay for M32 Transcription Factor (Internal Marker) (AID 2282949).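 Also: background control marker of the multiplexed CIS panel rather than a real target.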 The settings on record: HepG2 Attagene cis-factorial M32 reporter, mRNA; actives raise or lower the signal. In short, it runs like this: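 Following 24 h chemical exposure of HepG2 cells transiently expressing cis-promoter reporter constructs, reporter transcript levels were determined by RT-PCR with fluorescent labelling and capillary electrophoresis, then fitted bidirectionally against DMSO.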

The nature of test [16]: ATG_MRE_CIS: Attagene CIS-FACTORIAL HepG2 Assay for human Metal Responsive Element (MRE) (AID 2282954). Particulars: HepG2 MRE cis-reporter transcription, Attagene multiplex; actives raise or lower the signal. In short, it runs like this:
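After a 24 h chemical exposure, transiently transfected HepG2 cells yield RNA whose reporter sequences are amplified, FAM-labelled and sized by capillary electrophoresis. Curves are fitted bidirectionally relative to DMSO.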

Test [17] concerns the target Paired box protein Pax-6 (Homo sapiens) (UniProt P26367). As to the kind of experiment: ATG_Pax6_CIS: Attagene CIS-FACTORIAL HepG2 Assay for human Paired Box 6 (PAX6) (AID 2282956). Particulars: HepG2 CIS-FACTORIAL PAX6 reporter transcription, RNA readout; actives raise or lower the signal. A digest of the protocol: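 After twenty-four hours of chemical exposure, transfected HepG2 cells are harvested for RNA. Cis-promoter reporter transcripts are amplified, fluorescently labelled and sized by capillary electrophoresis, with gain and loss of signal scored against DMSO.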

Test [18] in a line: ATG_PXRE_CIS: Attagene CIS-FACTORIAL HepG2 Assay for human Pregnane X Receptor Element (PXRE) (AID 2282957). The settings on record: HepG2 Attagene CIS-FACTORIAL PXRE reporter, mRNA; actives raise or lower the signal. In short, it runs like this: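 HepG2 cells transiently transfected with cis-element-driven multiplexed reporter units; after 24 h chemical exposure, reporter mRNA measured by RT-PCR, 6-FAM labelling, HpaI digestion and capillary electrophoresis. Bidirectional fitting relative to DMSO.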

In test [19] the target is Transcription factor Sp1 (Homo sapiens) (UniProt P08047). As to the kind of experiment: ATG_Sp1_CIS: Attagene CIS-FACTORIAL HepG2 Assay for human Specificity Protein 1 (Sp1) (AID 2282961). Particulars: HepG2 Sp1 cis-reporter transcription, actives raise or lower the signal. A digest of the protocol: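 Cells: HepG2, transiently transfected with cis-regulated multiplexed reporters. Exposure: 24 h. Detection: reporter transcripts amplified, fluorescently labeled, restriction-digested and sized by capillary electrophoresis. Analysis: bidirectional fit relative to DMSO.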

Test [20] deals with Signal transducer and activator of transcription 3 (Homo sapiens) (UniProt P40763). As to the kind of experiment: ATG_STAT3_CIS: Attagene CIS-FACTORIAL HepG2 Assay for human Signal Transducer and Activator of Transcription 3 (STAT3) (AID 2282963). The settings on record: HepG2, Attagene cis-factorial STAT3 reporter transcription; actives raise or lower the signal. In short, it runs like this:
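After a 24 h compound incubation, total RNA from MRTU-transfected HepG2 cells was converted to cDNA and reporter sequences PCR-amplified, labelled and profiled by capillary electrophoresis. Gain and loss of signal were referenced to DMSO.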

Chain of CCAAT/enhancer-binding protein beta (Homo sapiens) (P17676 whole entry, looked up): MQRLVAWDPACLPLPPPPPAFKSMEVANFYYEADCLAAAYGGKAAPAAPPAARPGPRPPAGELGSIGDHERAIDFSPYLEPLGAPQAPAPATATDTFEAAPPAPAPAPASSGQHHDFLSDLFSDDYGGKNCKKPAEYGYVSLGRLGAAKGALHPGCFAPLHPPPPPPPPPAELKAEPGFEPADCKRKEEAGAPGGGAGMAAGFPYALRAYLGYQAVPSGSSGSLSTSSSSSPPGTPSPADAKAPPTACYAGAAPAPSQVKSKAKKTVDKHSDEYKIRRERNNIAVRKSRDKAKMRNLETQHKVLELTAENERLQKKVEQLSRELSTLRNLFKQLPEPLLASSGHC
Chain of Transcription factor E2F1 (Homo sapiens) (Q01094 whole entry, looked up): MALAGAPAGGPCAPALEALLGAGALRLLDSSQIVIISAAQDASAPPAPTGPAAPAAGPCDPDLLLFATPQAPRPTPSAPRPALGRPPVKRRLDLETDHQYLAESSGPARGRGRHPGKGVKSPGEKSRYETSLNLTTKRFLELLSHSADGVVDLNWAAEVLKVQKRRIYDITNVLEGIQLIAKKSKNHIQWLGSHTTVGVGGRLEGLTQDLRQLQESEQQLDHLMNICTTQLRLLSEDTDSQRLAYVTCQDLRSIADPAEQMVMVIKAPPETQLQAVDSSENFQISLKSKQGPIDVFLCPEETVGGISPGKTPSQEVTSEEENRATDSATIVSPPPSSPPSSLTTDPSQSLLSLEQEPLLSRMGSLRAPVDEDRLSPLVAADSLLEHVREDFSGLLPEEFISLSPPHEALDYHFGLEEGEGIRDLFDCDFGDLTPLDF
Chain of Transcription factor Sp1 (Homo sapiens) (P08047 whole entry, looked up): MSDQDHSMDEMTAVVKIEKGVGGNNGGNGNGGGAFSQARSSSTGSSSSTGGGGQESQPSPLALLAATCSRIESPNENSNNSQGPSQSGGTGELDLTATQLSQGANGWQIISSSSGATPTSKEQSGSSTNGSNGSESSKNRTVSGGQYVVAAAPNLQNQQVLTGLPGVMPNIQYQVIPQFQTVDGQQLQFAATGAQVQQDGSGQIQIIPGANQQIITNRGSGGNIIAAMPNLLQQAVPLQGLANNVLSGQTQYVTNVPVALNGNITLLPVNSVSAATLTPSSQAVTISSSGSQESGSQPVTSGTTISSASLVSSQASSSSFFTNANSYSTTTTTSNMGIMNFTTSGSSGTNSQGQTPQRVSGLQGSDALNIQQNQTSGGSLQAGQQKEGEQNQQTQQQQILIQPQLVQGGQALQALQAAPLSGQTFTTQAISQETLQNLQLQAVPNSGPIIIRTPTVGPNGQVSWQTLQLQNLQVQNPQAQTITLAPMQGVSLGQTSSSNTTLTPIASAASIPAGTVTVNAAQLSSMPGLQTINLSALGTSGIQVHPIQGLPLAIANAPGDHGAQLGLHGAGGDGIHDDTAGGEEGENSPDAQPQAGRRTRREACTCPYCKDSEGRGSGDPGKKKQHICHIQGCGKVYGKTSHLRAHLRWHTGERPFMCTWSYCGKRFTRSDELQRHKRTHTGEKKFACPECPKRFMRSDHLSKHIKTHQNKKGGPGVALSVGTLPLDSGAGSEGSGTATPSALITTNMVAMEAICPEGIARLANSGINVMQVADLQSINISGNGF
Chain of Signal transducer and activator of transcription 3 (Homo sapiens) (P40763 whole entry, looked up): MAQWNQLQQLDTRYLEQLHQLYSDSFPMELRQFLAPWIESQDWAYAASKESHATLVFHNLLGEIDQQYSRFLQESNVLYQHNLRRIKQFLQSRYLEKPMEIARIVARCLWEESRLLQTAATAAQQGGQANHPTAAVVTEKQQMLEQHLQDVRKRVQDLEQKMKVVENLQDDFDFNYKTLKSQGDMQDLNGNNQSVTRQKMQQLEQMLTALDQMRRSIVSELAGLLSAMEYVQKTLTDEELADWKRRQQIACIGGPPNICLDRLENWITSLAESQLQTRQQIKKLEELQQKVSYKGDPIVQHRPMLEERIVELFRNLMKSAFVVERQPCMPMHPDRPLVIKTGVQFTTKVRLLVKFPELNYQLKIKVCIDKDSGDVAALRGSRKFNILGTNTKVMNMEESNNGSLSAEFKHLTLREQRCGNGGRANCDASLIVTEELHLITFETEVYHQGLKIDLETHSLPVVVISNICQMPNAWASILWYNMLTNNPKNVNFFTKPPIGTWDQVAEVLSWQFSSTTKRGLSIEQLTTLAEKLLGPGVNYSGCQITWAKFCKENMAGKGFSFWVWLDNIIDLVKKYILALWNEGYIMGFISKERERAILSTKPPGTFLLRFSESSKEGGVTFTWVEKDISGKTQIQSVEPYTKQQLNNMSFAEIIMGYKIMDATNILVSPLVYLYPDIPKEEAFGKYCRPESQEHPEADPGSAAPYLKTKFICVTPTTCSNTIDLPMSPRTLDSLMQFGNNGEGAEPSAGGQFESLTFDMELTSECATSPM
Chain of Paired box protein Pax-6 (Homo sapiens) (P26367 whole entry, looked up): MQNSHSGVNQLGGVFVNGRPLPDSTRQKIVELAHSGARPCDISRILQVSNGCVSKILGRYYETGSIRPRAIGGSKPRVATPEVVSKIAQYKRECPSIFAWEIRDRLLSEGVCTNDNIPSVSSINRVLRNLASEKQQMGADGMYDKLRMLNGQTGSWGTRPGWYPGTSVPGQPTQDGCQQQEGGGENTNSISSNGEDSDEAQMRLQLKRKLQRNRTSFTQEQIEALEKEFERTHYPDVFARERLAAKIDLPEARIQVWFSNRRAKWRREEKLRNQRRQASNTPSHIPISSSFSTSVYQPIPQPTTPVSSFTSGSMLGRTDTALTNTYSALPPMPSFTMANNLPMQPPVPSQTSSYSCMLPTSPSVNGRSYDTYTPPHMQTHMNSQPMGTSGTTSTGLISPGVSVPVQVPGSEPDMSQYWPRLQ

For `O=C(Oc1ccccc1)c1ccccc1`, the result in test [1], in test [2], in test [3], in test [4], in [5] and in test [6] was inactive. The outcome in test [7], in [8], in test [9], in [10], in [11] and in test [12] was inactive. Moreover, the result in [13], in test [14], in test [15], in [16], in test [17] and in test [18] was inactive. The molecule was classed as inactive in [19] and in [20].
With `COC(=O)CCSCCC(=O)OC`, the outcome in test [1], in test [2], in test [3], in [4], in test [5] and in test [6] was inactive. The result in test [7], in test [8], in test [9], in test [10], in test [11] and in test [12] was inactive. The molecule was classed as inactive in [13], in test [14], in [15], in test [16], in test [17] and in test [18]. Further, the result in test [19] and in test [20] was inactive.
In general, AC50 refers to the concentration giving half of the maximal activity seen. `Cc1ccccc1S(=O)(=O)O`: the result in test [1], in test [2], in test [3], in test [4], in test [5] and in [6] was inactive. Further, the molecule was classed as inactive in test [7], in test [8], in test [9], in test [10], in test [11] and in [12]. Also, the call in test [13], in test [14], in test [15], in test [16], in [17] and in test [19] was inactive. Also, in test [20], the call was inactive. Also, the AC50 in test [18] was 70.6 µM (active).
As for `CO[Si](CCCNCCN)(OC)OC`, the outcome in test [1], in test [2], in [3], in [4], in [5] and in test [6] was inactive. For the same molecule, the molecule was classed as inactive in test [7], in [8], in test [9], in test [10], in test [11] and in test [12]. The result in test [13], in test [14], in [15], in test [16], in [17] and in [19] was inactive. Moreover, the molecule was classed as inactive in [20]. The AC50 in test [18] was 37.3 µM (active).
With `CCC(C)=NO`, the molecule was called inactive in test [1], in test [2], in test [3], in test [4], in [5] and in test [6]. In addition, the outcome in test [7], in test [8], in [9], in test [10], in test [11] and in [12] was inactive. Besides, the molecule was called inactive in test [13], in test [14], in [15], in test [16], in test [17] and in test [18]. Further, the result in test [19] and in [20] was inactive.
Take `CCC(C)C1N=C(C)C(C)S1` (stereo not given): the molecule was classed as inactive in test [1], in [2], in test [3], in test [4], in [5] and in [6]. The call in test [7], in test [8], in test [9], in [10], in [11] and in [12] was inactive. The molecule was called inactive in test [13], in test [14], in test [15], in test [16], in [17] and in test [19]. Further, the molecule was classed as inactive in test [20]. The AC50 in test [18] was 3.25 µM (active).
Consider `Oc1cccc2ccccc12`, for which the molecule was classed as inactive in test [1], in test [2], in [4], in test [5], in [6] and in [7]. For the same molecule, the result in [8], in [9], in test [10], in test [11], in test [12] and in test [13] was inactive. In addition, the molecule was called inactive in test [14], in [15], in test [16], in test [17], in test [19] and in test [20]. In addition, the results for the AC50 in test [3] and in [18] were 100 µM (active) and 5.66 µM (active), respectively.

These data come from PubChem BioAssay (EPA / NIEHS).
